The results in this text go back to PubChem BioAssay (NCATS).

Inconclusive results are not listed. A number with no mark means an inactive call. Active and inactive are the calls of the source. The call rests on the fitted dose curve; in most records, active means well fitted curve in the direction sought with a large enough effect; inconclusive means small, poorly fitted or top-dose-only effect, or another doubt; inactive means no such curve, though single readings can be large; an effect the other way counts as inactive or inconclusive.

Experiment [1] in a line: qHTS of pediatric cancer cell lines to identify multiple opportunities for drug repurposing: Primary screen for DAOY cells (AID 1347090). Further: nearly all actives have a fitted effect of over 55% in size. A digest of the protocol: (§1)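 Cell viability, CellTiter-Glo luminescence; 500-1,000 cells/well, 8- or 11-point titration, 48 h compound exposure at 37 degrees C, 5% CO2. Controls: DMSO neutral, bortezomib 2.3 µM final as positive.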
(In general: In qHTS, concentration-response curves come from the screen itself.)

The nature of experiment [2]: qHTS of pediatric cancer cell lines to identify multiple opportunities for drug repurposing: Primary screen for SJ-GBM2 cells (AID 1347091). A digest of the protocol:
as §1

Experiment [3] can be described thus: qHTS of pediatric cancer cell lines to identify multiple opportunities for drug repurposing: Primary screen for A673 cells (AID 1347092). Further: nearly all actives have a fitted effect of over 45% in size. A digest of the protocol: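 48 h compound exposure, A673, 500-1,000 cells/well, 37 degrees C/5% CO2. MIPE: 11-point, 0.78 nM-46 µM; NPC: 8-point, 0.59 nM-46 µM (final). Readout CellTiter-Glo luminescence after 15 min RT.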

Experiment [4] in a line: qHTS of pediatric cancer cell lines to identify multiple opportunities for drug repurposing: Primary screen for SK-N-MC cells (AID 1347093). Put shortly: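 Metabolically active cells were quantified by ATP-dependent luminescence (CellTiter-Glo, 15 min at room temperature) following 48 h treatment. Cells had been plated at 500-1,000 per well and settled for 5 h beforehand.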

Experiment [5] in a line: qHTS of pediatric cancer cell lines to identify multiple opportunities for drug repurposing: Primary screen for BT-37 cells (AID 1347094). Put shortly: (§2)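 Readout: CellTiter-Glo luminescence, 48 h treatment. Controls DMSO (neutral) and bortezomib 2.3 µM final (positive). Potency and efficacy taken from primary-screen concentration-response curves.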
A short description of experiment [6]: qHTS of pediatric cancer cell lines to identify multiple opportunities for drug repurposing: Primary screen for NB-EBc1 cells (AID 1347095). A digest of the protocol:
as §2

Experiment [7] can be described thus: qHTS of pediatric cancer cell lines to identify multiple opportunities for drug repurposing: Primary screen for U-2 OS cells (AID 1347096). Further: nearly all actives have a fitted effect of over 50% in size. Put shortly:
(§3)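 Cells (500-1,000/well) rested 5 h, then received compounds for 48 h; metabolically active cells were measured by CellTiter-Glo luminescence. Final concentrations spanned up to 46 µM (MIPE, 11-point) or 0.59 nM-46 µM (NPC, 8-point) in primary screens, 11-point in follow-ups.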

Experiment [8] can be described thus: qHTS of pediatric cancer cell lines to identify multiple opportunities for drug repurposing: Primary screen for Saos-2 cells (AID 1347097). Further: nearly all actives have a fitted effect of over 40% in size. A digest of the protocol: as §2
Experiment [9] is described as follows: qHTS of pediatric cancer cell lines to identify multiple opportunities for drug repurposing: Primary screen for SK-N-SH cells (AID 1347098). Further: nearly all actives have a fitted effect of over 65% in size. A digest of the protocol: as §3
Experiment [10] can be described thus: qHTS of pediatric cancer cell lines to identify multiple opportunities for drug repurposing: Primary screen for NB1643 cells (AID 1347099). Further: nearly all actives have a fitted effect of over 50% in size. A digest of the protocol:
as §2
Potency means the concentration at half of the fitted maximal effect.

In the case of `CC(=O)CC(c1ccc([N+](=O)[O-])cc1)c1c(O)c2ccccc2oc1=O` (configuration not stated), the Potency result in experiment [1], in experiment [2], in experiment [3], in experiment [4], in experiment [5] and in experiment [6] was “inactive” in each case. The Potency result in experiment [7], in experiment [8], in experiment [9] and in [10] was “inactive” in each case.

Consider `CCN1CCN(c2cc3c(cc2F)c(=O)c(C(=O)O)cn3C2CC2)CC1`, for which the Potency result in [1], in experiment [2], in experiment [3], in experiment [4], in experiment [5] and in experiment [6] was “inactive” throughout. The Potency entry in experiment [7], in experiment [8], in experiment [9] and in experiment [10] was “inactive” in each case.

As to `C=C1C(=C/C=C2\CCC[C@]3(C)[C@@H]([C@H](C)/C=C/[C@@H](O)C4CC4)CC[C@@H]23)C[C@@H](O)C[C@@H]1O`, the Potency result in [1] and in experiment [2] was “inactive” in each case.

Turning to `CCCCC(=O)O[C@]1(C(=O)CO)CC[C@H]2[C@@H]3CCC4=CC(=O)CC[C@]4(C)[C@H]3[C@@H](O)C[C@@]21C`, the Potency entry in experiment [1], in experiment [2], in experiment [3], in experiment [4], in experiment [5] and in experiment [6] was “inactive” throughout. The Potency entry in experiment [7], in experiment [8], in [9] and in experiment [10] was “inactive” throughout.

For `NC(CS)C(=O)O` (configuration not stated), the Potency result in experiment [1], in [2], in experiment [3], in experiment [4], in experiment [5] and in [6] was “inactive” in each case. In addition, the Potency result in [7], in experiment [8], in [9] and in [10] was “inactive” each time.

Regarding `Cc1c(F)c(N2CCNC(C)C2)cc2c1c(=O)c(C(=O)O)cn2C1CC1` (configuration not stated), the Potency result in experiment [1], in experiment [2], in [3], in experiment [4], in experiment [5] and in [6] was “inactive” in each case. Moreover, the Potency result in experiment [7], in [8], in experiment [9] and in experiment [10] was “inactive” throughout.

Take `CCOc1ccc(Cc2nccc3cc(OCC)c(OCC)cc23)cc1OCC`: in experiment [1], the Potency was 21100 nM (active). In addition, the Potency result in experiment [2] was “inactive”.

Consider `CC(=O)OCC(=O)[C@@]1(OC(C)=O)[C@@H](C)C[C@H]2[C@@H]3C[C@H](F)C4=CC(=O)C=C[C@]4(C)[C@@]3(F)[C@@H](O)C[C@@]21C`, for which the Potency result in [1], in experiment [2], in experiment [3], in experiment [4], in experiment [5] and in experiment [6] was “inactive” throughout. The Potency entry in experiment [7], in experiment [8] and in experiment [9] was “inactive” in each case.

As for `CC(=O)Nc1c(I)cc(I)c(C(=O)O)c1I`, the Potency entry in experiment [1], in [2], in experiment [3], in [4], in experiment [5] and in experiment [6] was “inactive” throughout. Moreover, the Potency result in experiment [7], in [8], in experiment [9] and in experiment [10] was “inactive” throughout.

On to `C[C@]12CCC(=O)C=C1CC[C@H]1[C@@H]3CC[C@](O)(C(=O)CO)[C@@]3(C)C[C@H](O)[C@@]12F`, for which the Potency result in [1], in experiment [2], in experiment [3], in experiment [4], in [5] and in experiment [6] was “inactive” throughout. Further, the Potency result in experiment [7], in [8], in experiment [9] and in [10] was “inactive” in each case.

On to `CN=C(NC#N)NCCSCc1csc(N=C(N)N)n1`, for which the Potency entry in experiment [1], in experiment [2], in [3], in experiment [4], in experiment [5] and in experiment [6] was “inactive” each time. Moreover, the Potency result in experiment [7], in experiment [8], in experiment [9] and in [10] was “inactive” throughout.

As for `CC[C@@H](CO)NCCN[C@@H](CC)CO`, the Potency entry in experiment [1], in experiment [2], in experiment [3], in experiment [4], in experiment [5] and in [6] was “inactive” in each case. Besides, the Potency result in experiment [7], in experiment [8], in [9] and in [10] was “inactive” throughout.

On to `COc1cc2c(cc1OC)C(=O)C(CC1CCN(Cc3ccccc3)CC1)C2` (configuration not stated), for which the Potency entry in experiment [1], in experiment [2], in [3], in [4], in experiment [5] and in experiment [6] was “inactive” in each case. The Potency result in experiment [7] and in [8] was “inactive” each time.

Turning to `OC(CCN1CCCCC1)(c1ccccc1)c1ccccc1`, the Potency entry in experiment [1], in [2], in experiment [3], in experiment [4], in [5] and in [6] was “inactive” each time. Besides, the Potency result in [7], in [8], in experiment [9] and in experiment [10] was “inactive” each time.

On to `C[C@]12C=CC(=O)C=C1[C@@H](F)C[C@@H]1[C@@H]2[C@@H](O)C[C@@]2(C)[C@H]1CC[C@]2(O)C(=O)CO`, for which the Potency result in experiment [1], in experiment [2], in experiment [3], in [4], in [5] and in [6] was “inactive” each time. Also, the Potency result in experiment [7], in [8], in experiment [9] and in [10] was “inactive” throughout.

For the molecule `CCCCOc1ccc(OCCCN2CCOCC2)cc1`, the Potency entry in experiment [1], in experiment [2], in experiment [3], in experiment [4], in experiment [5] and in [6] was “inactive” each time. The Potency entry in [7], in [8], in experiment [9] and in experiment [10] was “inactive” throughout.

For `COCc1c(C(C)C)nc(C(C)C)c(/C=C/[C@@H](O)C[C@@H](O)CC(=O)O)c1-c1ccc(F)cc1`, the Potency in experiment [1] is 266 nM (active); in experiment [2], 237 nM (active); in experiment [3], 668 nM (active); in experiment [4], 1190 nM (active); in experiment [5], 2190 nM (active); in experiment [6], 1680 nM (active). In addition, the Potency in experiment [7] was 841 nM (active); in [8] it was 106 nM (active); in experiment [9], 433 nM (active); in experiment [10], 1500 nM (active).

`NCCCC[C@H](N[C@@H](CCc1ccccc1)C(=O)O)C(=O)N1CCC[C@H]1C(=O)O`: the Potency entry in experiment [1], in experiment [2], in [3], in [4], in experiment [5] and in experiment [6] was “inactive” throughout. For the same molecule, the Potency result in experiment [8], in experiment [9] and in experiment [10] was “inactive” each time.

Regarding `CC(C)COC(=O)c1ccc(N)cc1`, the Potency result in experiment [1], in experiment [2], in experiment [3], in [4], in experiment [5] and in experiment [6] was “inactive” in each case. Also, the Potency result in [7], in experiment [8] and in experiment [10] was “inactive” each time.

In the case of `OCc1ccccc1O`, the Potency result in experiment [1], in experiment [2], in [3], in experiment [4], in experiment [5] and in experiment [6] was “inactive” each time. In addition, the Potency entry in experiment [7], in [8], in [9] and in experiment [10] was “inactive” throughout.

For the molecule `COc1cccc(OC)c1C(=O)N[C@@H]1C(=O)N2[C@@H]1SC(C)(C)[C@@H]2C(=O)O`, the Potency result in experiment [1], in experiment [2], in experiment [3], in experiment [4], in experiment [5] and in [7] was “inactive” throughout. Further, the Potency result in experiment [8], in [9] and in experiment [10] was “inactive” throughout.

With `O=c1ccc2ccccc2o1`, the Potency result in [1], in experiment [2], in experiment [3], in experiment [4], in experiment [5] and in [6] was “inactive” in each case. Besides, the Potency entry in experiment [8], in experiment [9] and in experiment [10] was “inactive” in each case.
